Where “and” joins values, the source holds several entries; their conditions need not be identical. Identical values can stand only once. Inconclusive results are not listed. Entries that show only a call come without a potency. A number with no mark means an inactive call. Calls of active or inactive are those of the source. The call rests on the fitted dose curve; in most records, active means well fitted inhibition curve with a large enough effect; inconclusive means small, poorly fitted or top-dose-only effect; inactive means flat fitted curve, though single readings scatter.
Legend:
NIH3T3 [1] = test: Cytotoxic Profiling of Annotated Libraries Using Quantitative High-Throughput Screening (AID 1296008); details: Five cell lines viability, CellTiter-Glo ATP luminescence, 48-72 h; max response: hits give low values
Procedure, shortened: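 Cytotoxicity was measured as CellTiter-Glo ATP luminescence, read after 10 min at room temperature. Compound treatment of the cells lasted 48 or 72 hr at 37 degrees Celsius in a qHTS format.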

HACAT = test: qHTS assay to identify novel small-molecules to repurpose for Merkel cell carcinoma treatment (AID 1296009); details: MCC and control cell lines, CellTiter-Glo viability, 72 h; at 44.8 µM (top of the series) unless noted
Procedure, shortened: (§1)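 Cell viability measured by CellTiter-Glo following 72 hr compound treatment at 37 degree celsius, with NPC and MIPE libraries tested in 8- and 11-point concentration series.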

MCC-13 = test: as above; details: MCC and control cell lines, CellTiter-Glo viability, 72 h; series mostly up to 46 µM
Procedure, shortened: as §1

MCC-26 = test: as above; details: MCC and control cell lines, CellTiter-Glo viability, 72 h; series mostly up to 46 µM
Procedure, shortened: as §1

MKL-1 = test: as above; details: MCC and control cell lines, CellTiter-Glo viability, 72 h; series mostly up to 46 µM
Procedure, shortened: as §1

MKL-2 = test: as above; details: MCC and control cell lines, CellTiter-Glo viability, 72 h; series mostly up to 46 µM
Procedure, shortened: as §1

UISO = test: as above; details: MCC and control cell lines, CellTiter-Glo viability, 72 h; series mostly up to 46 µM
Procedure, shortened: as §1

HEK293T = test: as above; details: MCC and control cell lines, CellTiter-Glo viability, 72 h; at 44.8 µM (top of the series) unless noted
Procedure, shortened: as §1

NIH3T3 [2] = test: as above; details: MCC and control cell lines, CellTiter-Glo viability, 72 h; at 44.8 µM (top of the series) unless noted
Procedure, shortened: as §1
Further: nearly all actives have a fitted effect of over 60% in size.
Potency means the concentration at half of the fitted maximal effect.

Compound | max response (NIH3T3 [1]) | outcome (HACAT) | Potency (MCC-13) | Potency (MCC-26) | Potency (MKL-1) | Potency (MKL-2) | Potency (UISO) | outcome (NIH3T3 [1]) | outcome (HEK293T) | outcome (NIH3T3 [2]) | Potency (NIH3T3 [1])
C[C@@H]1[C@H](O)[C@@H](C)C=CC=CCCC=CC=CC=CC=C[C@H](O[C@H]2O[C@@H](C)[C@H](O)[C@@H](N)[C@@H]2O)CC2O[C@](O)(C[C@@H](O)[C@H](O)CC[C@@H](O)C[C@@H](O)C[C@@H](O)CC(=O)O[C@H]1C)C[C@H](O)[C@H]2C(=O)O | -3.28% | inactive | inactive | inactive | inactive | inactive | inactive | – | – | – | –
CCOC(=O)c1cncn1[C@H](C)c1ccccc1 | – | inactive | inactive | inactive | inactive | inactive | inactive | inactive | inactive | inactive | –
O=[N+]([O-])c1c(Cl)c(Cl)cc(Cl)c1Cl | – | inactive [at 92 µM] | inactive | inactive | inactive | inactive | inactive | inactive | – | inactive [at 92 µM] | –
COc1ccc(C(=O)c2c(C)n(CCN3CCOCC3)c3cc(I)ccc23)cc1 | – | inactive | inactive | inactive | – | 1480 nM (active) | – | inactive | – | inactive | –
COC(C)(C)CCCC(C)C/C=C/C(C)=C/C(=O)OC(C)C (stereo not drawn) | – | inactive | inactive | inactive | inactive | inactive | inactive | inactive | – | inactive | –
Fc1cc(Br)ccc1CBr | – | inactive | inactive | inactive | inactive | inactive | inactive | inactive | – | inactive | –
C#C[C@]1(O)C=C[C@@H]2[C@@H]3CCC4=CC(=O)CC[C@@H]4[C@H]3CC[C@@]21CC | -5.86% | inactive | inactive | inactive | inactive | inactive | inactive | – | – | – | –
CCCCCCCCCC(CC)c1ccc(S(=O)(=O)O)cc1 (stereo not drawn) | -1.31% | inactive [at 92 µM] | inactive | inactive | inactive | inactive | inactive | – | – | – | –
C[C@]12COC(=O)C[C@@H]1CC[C@@H]1[C@H]2CC[C@@]2(C)[C@H]1CC[C@]2(C)O | -1.39% | inactive | inactive | inactive | inactive | inactive | inactive | – | – | – | –
CCCC[N+]1(C)[C@H]2CC(OC(=O)[C@H](CO)c3ccccc3)C[C@H]1[C@H]1O[C@H]12 (stereo partly drawn) | -3.27% | inactive | inactive | inactive | inactive | inactive | inactive | – | – | – | –
CC(=O)NCCc1c[nH]c2ccccc12 | – | inactive [at 92 µM] | – | – | – | – | – | inactive | – | inactive [at 92 µM] | –
NC1=NC(=O)N2CC12 (stereo not drawn) | – | inactive | inactive | inactive | inactive | – | – | inactive | – | inactive | –
CCOP(=O)(NC(C)C)Oc1ccc(SC)c(C)c1 (stereo not drawn) | -4.93% | inactive [at 92 µM] | inactive | inactive | inactive | inactive | inactive | – | – | – | –
O=S(=O)(O)C(F)(F)C(F)(F)C(F)(F)C(F)(F)F | – | – | inactive | inactive | inactive | inactive | inactive | inactive | inactive [at 92 µM] | inactive [at 92 µM] | –
C=C1C[C@H]2[C@H]3CCC(=O)[C@@]3(C)CC[C@@H]2[C@@]2(C)C=CC(=O)C=C12 | -14.2% | inactive | inactive | inactive | inactive | – | inactive | – | – | – | –
CN(C)[C@@H]1C(=O)C(C(N)=O)=C(O)[C@@]2(O)C(=O)C3=C(O)c4c(O)cccc4[C@@](C)(O)[C@H]3[C@H](O)[C@@H]12 | 4.97% | inactive | inactive | inactive | inactive | inactive | inactive | – | inactive | – | –
CC(N[C@H]1C[C@H]1c1ccccc1)c1ccc2c(c1)OCCO2 (stereo partly drawn) | 4.85% and -28.5% | inactive | inactive | inactive | inactive | inactive | inactive | – | – | – | –
CC[N+]1(CCOC(=O)C(O)(c2ccccc2)c2ccccc2)CCCCC1 | – | inactive | inactive | inactive | inactive | inactive | inactive | inactive | inactive | inactive | –
O=C(O)COc1ccccc1 | -0.908% | inactive | inactive | inactive | inactive | inactive | inactive | – | – | – | –
CS(=O)(=O)c1ccc(C(=O)C2C(=O)CCCC2=O)c([N+](=O)[O-])c1 | 4.33% | – | inactive | inactive | inactive | inactive | inactive | – | – | – | –
CC(C)(O)C=CC(=O)[C@](C)(O)[C@H]1[C@H](O)C[C@]2(C)[C@@H]3CC=C4[C@@H](C=C(O)C(=O)C4(C)C)[C@]3(C)C(=O)C[C@@]12C | – | – | 264 nM (active) | – | 66.2 nM (active) | 37.2 nM (active) | 166 nM (active) | – | – | – | 2.96 µM (active)
N=c1c2c(-c3ccccc3)c(-c3ccccc3)n(Cc3ccccc3)c2ncn1C1CCC(O)CC1 (stereo not drawn) | -14.3% | – | – | inactive | 18700 nM (active) | 14800 nM (active) | 3720 nM (active) | – | – | – | –

Compound | max response (NIH3T3 [1]) | outcome (HACAT) | Potency (MCC-13) | Potency (MCC-26) | Potency (MKL-1) | Potency (MKL-2) | Potency (UISO) | outcome (NIH3T3 [1]) | outcome (HEK293T) | outcome (NIH3T3 [2]) | Potency (NIH3T3 [1])
CC=C(C)C(=O)O[C@H]1C(C)=C2[C@@H]3OC(=O)[C@@](C)(O)[C@@]3(O)[C@@H](OC(=O)CCC)C[C@](C)(OC(C)=O)[C@@H]2[C@@H]1OC(=O)CCCCCCC | – | – | 1870 nM (active) | 1320 nM (active) | 11800 nM (active) | 3720 nM (active) | 235 nM (active) | – | – | – | 0.0187 µM (active)
c1ccc2c(CN3CCNCC3)cccc2c1 | 4.9% | – | inactive | inactive | inactive | inactive | inactive | – | – | – | –
C[C@@H]1O[C@@H](O[C@@H]2C=C3CC[C@@H]4[C@@H](CC[C@]5(C)[C@H](c6ccc(=O)oc6)CC[C@@]45O)[C@@]3(C)CC2)[C@H](O)[C@H](O)[C@H]1O | – | – | 37.2 nM (active) | – | 105 nM (active) | 132 nM (active) | – | – | – | – | 3.72 µM (active)
O=[N+]([O-])c1c2ccccc2cc2ccccc12 | -10.2% | – | inactive | inactive | – | – | 42800 nM (active) | – | – | – | –
CC[C@@]1(O)C(=O)OCc2c1cc1n(c2=O)Cc2cc3ccccc3nc2-1 | – | – | 26.4 nM (active) | 74.3 nM (active) | 33.2 nM (active) | 74.3 nM (active) | 29.6 nM (active) | – | – | – | 0.148 µM (active)
CCO/N=C(\CC)C1=C(O)CC(c2c(C)cc(C)cc2C)CC1=O (stereo not drawn) | -12.4% | – | inactive | inactive | inactive | – | inactive | – | – | – | –
Cc1[nH]nc2ccc(-c3cncc(OC[C@@H](N)Cc4c[nH]c5ccccc45)c3)cc12 | – | – | 2350 nM (active) | 3720 nM (active) | – | 3720 nM (active) | 235 nM (active) | – | – | – | 1.66 µM (active) and 1.64 µM (active)
CC(C)[C@]12O[C@@H]1[C@@H]1O[C@]13[C@]1(O[C@H]1C[C@@H]1C4=C(CC[C@@]13C)C(=O)OC4)[C@H]2O | -117% | – | inactive | inactive | inactive | inactive | inactive | – | – | – | –
Oc1ccc2c3c1O[C@H]1[C@@H](O)C=C[C@H]4[C@@H](C2)NCC[C@@]341 | -2.9% | – | inactive | inactive | – | – | inactive | – | – | – | –
CC(=Cc1csc(C)n1)[C@@H]1C[C@H]2O[C@@H]2CCC[C@H](C)[C@@H](O)[C@@H](C)C(=O)C(C)(C)[C@@H](O)CC(=O)O1 | -77% | – | – | – | inactive | inactive | inactive | – | – | – | –
Cc1c(N)nc([C@H](CC(N)=O)NC[C@@H](N)C(N)=O)nc1C(=O)N[C@H](C(=O)N[C@@H](C)[C@H](O)[C@@H](C)C(=O)N[C@@H](C(=O)NCCc1nc(-c2nc(C(=O)NCCC[S+](C)C)cs2)cs1)[C@@H](C)O)C(O[C@H]1O[C@H](CO)[C@H](O)[C@@H](O)[C@@H]1O[C@H]1O[C@H](CO)[C@@H](O)[C@H](OC(N)=O)[C@H]1O)c1cnc[nH]1 (stereo partly drawn) | – | – | – | – | – | inactive | – | – | – | – | 1.18 µM (active)
COc1ccc(N(C(=O)Oc2c(C)cccc2C)c2ccnc(Nc3ccc(N4CCN(C)CC4)cc3)n2)c(OC)c1 | – | – | – | – | 13200 nM (active) | – | inactive | – | – | – | 18.7 µM (active)
CC[C@@H]1[C@@H](C)O[C@@](O)([C@@H](C)[C@H](O)[C@H](C)[C@H]2OC(=O)C=CC=C[C@@H](C)[C@@H]([C@@H](C)[C@@H](O)[C@H](C)[C@@]3(O)C[C@H](O[C@H]4C[C@H](O)[C@H](O)[C@H](C)O4)[C@H](CC)[C@@H](C)O3)OC(=O)C=CC=C[C@@H]2C)C[C@H]1O[C@H]1C[C@H](O)[C@H](O)[C@H](C)O1 | – | – | 16600 nM (active) | 8330 nM (active) | 14800 nM (active) | – | 8330 nM (active) | – | – | – | 1.66 µM (active)
C[C@H]1CCCC=CC2C[C@H](O)C[C@@H]2[C@H](O)C=CC(=O)O1 (stereo partly drawn) | – | – | inactive | inactive | inactive | inactive | inactive | – | – | – | 1.05 µM (active)
O=S(=O)(O)C(F)(F)C(F)(F)C(F)(F)C(F)(F)C(F)(F)C(F)(F)C(F)(F)C(F)(F)F | – | – | inactive | inactive | inactive | – | inactive | inactive | – | inactive [at 92 µM] | –
CC(C)(O)C(=O)Nc1ccc([N+](=O)[O-])c(C(F)(F)F)c1 | – | – | inactive | inactive | inactive | – | inactive | inactive | – | inactive | –
O=[N+]([O-])c1ncc[nH]1 | -0.757% | – | inactive | inactive | inactive | inactive | inactive | – | – | – | –
CC(=Cc1csc(C)n1)[C@@H]1C[C@H]2O[C@]2(C)CCC[C@H](C)[C@@H](O)[C@@H](C)C(=O)C(C)(C)[C@@H](O)CC(=O)O1 | -85.8% | – | inactive | – | inactive | inactive | – | – | – | – | –
CCN1CCN(C(=O)Cc2ccc(Nc3ncc(F)c(Nc4ccc(C(=O)Nc5ccccc5Cl)cc4)n3)cc2)CC1 | – | – | – | inactive | – | 9350 nM (active) | – | – | – | – | 20.6 µM (active)
CO/C=C(/C(=O)OC)c1ccccc1Oc1cc(Oc2ccccc2C#N)ncn1 | – | – | – | inactive | – | 13700 nM (active) | – | – | – | – | 6.86 µM (active)
CCNC(=O)C[C@@H]1N=C(c2ccc(Cl)cc2)c2cc(OC)ccc2-n2c(C)nnc21 | – | – | inactive | – | – | 1660 nM (active) | – | – | – | – | 1.84 µM (active)

Source: PubChem BioAssay (NCATS)
